We go through 16 molecules from PubChem BioAssay AID493194 (Broad Institute, 2011).

Measured potencies and affinities stand elsewhere. Inconclusive results are not listed. The source made the active and inactive calls.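 How the source made its calls: active means a valid curve of falling signal whose half-effect concentration is at most ten times the top tested dose; inconclusive means flat curve at 30 to 70% inhibition, or poor fit; inactive means signal rise, flat within 30%, or potency beyond limit.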

In the test the target is Scavenger receptor class B member 1 (Mus musculus) (UniProt Q61009). As to the kind of experiment: mouse SR-BI DiI-HDL uptake blockers – ldlA[mSR-BI] cells, fluorescence, cherry pick, dose response (AID 493194).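 Further: CHO cells lacking LDL receptor and overexpressing mouse SR-BI; cellular uptake of fluorescently labeled HDL measured as cell fluorescence; 0% = median of neutral control wells and -100% = median of positive control wells.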 The settings on record: CHO ldlA[mSR-BI] DiI-HDL uptake fluorescence, 3 h; series mostly up to 35 µM; activity change, negative = inhibition: at the top concentration.
Sequence of Scavenger receptor class B member 1 (Mus musculus) (Q61009 whole entry, looked up): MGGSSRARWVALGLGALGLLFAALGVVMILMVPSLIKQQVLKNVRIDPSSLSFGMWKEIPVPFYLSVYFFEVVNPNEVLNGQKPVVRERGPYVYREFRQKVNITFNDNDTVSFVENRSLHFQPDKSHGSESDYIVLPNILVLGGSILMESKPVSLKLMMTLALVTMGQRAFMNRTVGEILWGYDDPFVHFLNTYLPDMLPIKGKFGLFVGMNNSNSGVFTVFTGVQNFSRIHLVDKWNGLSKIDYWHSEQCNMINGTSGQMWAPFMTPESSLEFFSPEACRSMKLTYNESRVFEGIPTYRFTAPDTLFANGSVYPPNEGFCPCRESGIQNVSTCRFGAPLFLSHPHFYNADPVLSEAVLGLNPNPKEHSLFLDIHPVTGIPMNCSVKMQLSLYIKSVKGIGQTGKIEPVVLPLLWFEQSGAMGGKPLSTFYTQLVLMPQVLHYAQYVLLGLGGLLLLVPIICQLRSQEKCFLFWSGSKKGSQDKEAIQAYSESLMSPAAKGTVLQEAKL
As for `O=C(c1ccc(-n2nc(C(F)(F)F)c3c2CCCC3)cc1)N1CCOCC1`, the “activity change, negative = inhibition” value is -4.78% (inactive). Regarding `CCn1nc(C)c(CN2CCc3c([nH]c4ccccc34)C2c2ccc(F)c(OC)c2)c1C` (stereo unspecified), the “activity change, negative = inhibition” value is -40.9% (inactive). As for `COc1ccc(-c2nnc(SCC(=O)Nc3ncc(C(F)(F)F)cc3Cl)n2CC(C)C)cc1`, the “activity change, negative = inhibition” value is -12.1% (inactive). `Cc1ccc(C)c(N2CCN(CCCNC(=O)Cn3c(=O)c4cccn4c4cccnc43)CC2)c1`: the “activity change, negative = inhibition” value is 2.88% (inactive). For the molecule `COc1cc(/C=C/C(=O)Nc2cccc(S(=O)(=O)NC3=NCCCCC3)c2)ccc1OCC#N`, the “activity change, negative = inhibition” value was -16.7% (inactive). The value for `COc1ccc(CCNC(=O)c2ccc3c(c2)N(Cc2ccc(C)cc2)CCS3)cc1OC` was 4.2% (inactive). Then `CCC(C)(C)NC(=O)C(c1ccc(C)cc1)N(Cc1cccs1)C(=O)c1ccc2c(c1)OCCO2` (stereo unspecified), with -5.45% (inactive); and `COc1ccccc1NC(=O)CN1CCN(CC(=O)Nc2ccc(C)c(F)c2)CC1`, with -39.7% (inactive).

Consider `Cc1nc(NCc2cccnc2)c2c3c(sc2n1)CC(C)CC3` (stereo unspecified), for which the “activity change, negative = inhibition” value is -4.92% (inactive). The value for `Cc1ccc(NS(=O)(=O)c2ccc(C(=O)NNC(=O)c3ccccc3O)cc2)cc1` was 14.7% (inactive).

Take `COc1cc(-c2nnn(Cc3ccccc3C)n2)cc(OC)c1OC`: the “activity change, negative = inhibition” value is -31.9% (inactive). The value for `O=C(OCc1ccccc1)N1CCC2CC1c1cc(-c3ccccc3)ccc12` (stereo unspecified) was 36.1% (inactive). Regarding `CC(C)OC(=O)c1cccc(C(=O)Nc2cccc(NC(=O)c3cccc(C(=O)OC(C)C)n3)n2)n1`, the “activity change, negative = inhibition” value was 4.41% (inactive). Then `Cn1c(CCN2CCN(c3ccccn3)CC2)nc2cc(NS(=O)(=O)c3ccc(Cl)cc3)ccc21`, with -2.37% (inactive); and `Cc1c(C(=O)CN2CCCC(C)(C)C2)c2ccccc2n1C`, with 34.2% (inactive); and `Cc1cccc(Nc2ccccc2C(=O)OCC(=O)N(C)C2CCS(=O)(=O)C2)c1C` (stereo unspecified), with -26.6% (inactive).
